# “And” between values parts separate entries of the source, which are not always exact repeats. Identical values can stand only once. This is part of a sample that, as a whole, favours compounds with a hit. Of some 83,000 tested, about 20% had one in any assay.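 96-well plates, one dose, 48 hours. Percent growth reported; active if below 10.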 The source made the active and inactive calls.
# System: MDA-MB-468 breast
# Test: NCI-60 one-dose screen, 48 h (100 = growth as untreated, 0 = no growth, -100 = all killed)
# Conditions: 10 µM unless noted
row,Compound,growth
1,CC1=C2C(=O)[C@](C)(CO)C=C2C(=O)[C@](C)(O)C12CC2,-69.8% (active)
2,COC(=O)C1CC2c3ccccc3C1c1ccccc12 (stereo unspecified),93.1% (inactive)
3,COc1ccc2c(c1)c(-c1nc(-c3c[nH]c4ncccc34)cs1)cn2CCN1CCOCC1,0.314% (active)
4,C[C@]12CC[C@H]3[C@@H](CC[C@]4(O)C[C@@H](O[C@@H]5O[C@H](CO)[C@@H](O[C@@H]6OC[C@@H](O)[C@H](O)[C@H]6O)[C@H](O)[C@H]5O)CC[C@]34C=O)[C@@]1(O)CC[C@@H]2C1=CC(=O)OC1,38.7% (inactive)
5,COc1ccc(/C=C\[N+](=O)[O-])cc1OC,53.6% (inactive) and 11.6% (inactive)
6,Nc1ccc(P(=O)(O)O)cc1,104% (inactive) and 92.6% (inactive)
7,C/C(=C\c1ccn(-c2ccc(N)cc2F)n1)[C@@H]1C[C@@H]2O[C@]2(C)CCC[C@H](C)[C@H](O)[C@@H](C)C(=O)C(C)(C)[C@@H](O)CC(=O)O1,8.6% (active)
8,[Cl][Hg][n]1c(-c2ccco2)nc2ccccc21,94.4% (inactive)
9,[N-]=[N+]=CC(=O)CCC(=O)C=[N+]=[N-],113% (inactive)
10,O=C(NCCN1CC1)C(=O)NCCN1CC1,81.3% (inactive)
11,Oc1ccccc1OB(Oc1ccccc1O)N(CCCl)CCCl,84% (inactive)
12,CCCCNC(c1ccc(Cl)cc1)C(O)c1ccc(Cl)cc1 (stereo unspecified),-14.6% (active)
13,C=CC(=O)NC(O)C(Cl)(Cl)Cl (stereo unspecified),121% (inactive)
14,NNc1ccccc1,109% (inactive)
15,Oc1ccccc1C=NCCN=Cc1ccccc1O.[Fe],64.3% (inactive)
16,CC(C)(C)OOC(=O)/C=C\C(=O)OOC(C)(C)C,108% (inactive)
17,C/C=C/CC(C)C(O)[C@H](NC(=O)[C@@H]1CCCN1C(=O)C(C)(C)NC(=O)CCCCCCCCC)C(=O)NC(C)(C)C(=O)N[C@@H](CCC(N)=O)C(=O)N[C@H](CCC(N)=O)C(=O)NC(C)(C)C(=O)NC(C)(C)C(=O)N[C@@H](CCC(N)=O)C(=O)N[C@H](CC(C)C)C(=O)N[C@H](CO)CC(C)C (stereo partly specified),-75.9% (active) and -84.9% (active)
18,Cc1cc(NC(=O)/C=C/c2ccc([N+](=O)[O-])cc2)ccc1S(=O)(=O)F,114% (inactive)

row,Compound,growth
1,COc1ccc(CN)cc1OC,114% (inactive)
2,C[C@]12CC[C@H]3[C@@H](CC=C4c5nc(-c6ccc(Br)cc6)sc5CC[C@@]43C)[C@@H]1CC[C@@H]2O,110% (inactive)
3,NC(Cc1ccccc1)c1ccccc1 (stereo unspecified),107% (inactive) and 105% (inactive)
4,Cn1cc(-c2csc(-c3cn(CCN4CCOCC4)c4ccc(F)cc34)n2)c2cccnc21,13.9% (inactive)
5,O=C(CCF)c1ccc(O)cc1,108% (inactive)
6,O=[N+]([O-])c1ccc2scc3c4ccccc4nc-3c2c1,-84.5% (active)
7,CO[C@H](C(=O)O)[C@@H]1Cc2cc3cc(OC4CC(OC5CC(O)C(O)C(C)O5)C(O)C(C)O4)c(C)c(O)c3c(O)c2C(=O)[C@H]1OC1CC(OC2CC(OC3CC(C)(O)C(O)C(C)O3)C(O)C(C)O2)C(O)C(C)O1 (stereo partly specified),-16.7% (active)
8,C[C@@H]1C/C=C\C(=O)O[C@H](/C=C/C#C/C=C/C(C)(C)[C@@H](O)c2cccc(O)c2Br)[C@@H](C)/C=C/[C@H](C)C[C@H](OC(N)=O)C1,33.6% (inactive)
9,N#CC(NC(=O)CCl)=C(Cl)Cl,-48.2% (active)
10,NC(=O)NC(=O)CI,83.7% (inactive)
11,NCCc1ccc(OCc2ccccc2)c(OCc2ccccc2)c1,48.5% (inactive)
12,O=C(O)c1cc([N+](=O)[O-])cc([N+](=O)[O-])c1,103% (inactive)
13,[Cl][Sn]([c]1ccccc1)([c]1ccccc1)[c]1ccccc1,-75% (active)
14,O=[N+]([O-])CC(O)C(Cl)(Cl)Cl (stereo unspecified),102% (inactive)
15,C[C@@H]1CC[C@@H]2[C@@H]1[C@H](OC(=O)/C=C/C1CCCCC1)[C@]1(C3CCCCC3)C[C@@H](OC(=O)CO)[C@@]2(C)O1,59.5% (inactive)
16,COc1cc(C=Nc2cc(Cl)cc(Cl)c2)ccc1N(CCCl)CCCl,36.3% (inactive)
17,CC(C)=CCC[C@H](C(=O)O)[C@@H]1CC[C@]2(C)C3=C(CC[C@@]12C)[C@@]1(C)CC[C@H](O)C(C)(C)[C@@H]1CC3,107% (inactive)
18,CC12CCC3C4CCC(=O)C=C4CCC3C1CC1CC(=O)OC12 (stereo unspecified),102% (inactive)

# — PubChem BioAssay (NCI)
